Values joined by “and” are separate entries in the source; they are usually repeats but may differ in a detail not shown here. Identical values can stand only once.
What was measured:
[1] = target: Glycogen synthase kinase-3 beta (Homo sapiens) (UniProt P49841); conditions: at 1 µM;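 also: reported values are mean percent inhibition of GSK3B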
[2] = target: Homeodomain-interacting protein kinase 1 (Homo sapiens) (UniProt Q86Z02); conditions: at 0.1 µM
[3] = target: Homeodomain-interacting protein kinase 1 (Homo sapiens) (UniProt Q86Z02); conditions: at 1 µM
[4] = target: T1, Homeodomain-interacting protein kinase 4 (Homo sapiens) (UniProt Q8NE63); conditions: at 0.1 µM
T1 sequence (whole entry): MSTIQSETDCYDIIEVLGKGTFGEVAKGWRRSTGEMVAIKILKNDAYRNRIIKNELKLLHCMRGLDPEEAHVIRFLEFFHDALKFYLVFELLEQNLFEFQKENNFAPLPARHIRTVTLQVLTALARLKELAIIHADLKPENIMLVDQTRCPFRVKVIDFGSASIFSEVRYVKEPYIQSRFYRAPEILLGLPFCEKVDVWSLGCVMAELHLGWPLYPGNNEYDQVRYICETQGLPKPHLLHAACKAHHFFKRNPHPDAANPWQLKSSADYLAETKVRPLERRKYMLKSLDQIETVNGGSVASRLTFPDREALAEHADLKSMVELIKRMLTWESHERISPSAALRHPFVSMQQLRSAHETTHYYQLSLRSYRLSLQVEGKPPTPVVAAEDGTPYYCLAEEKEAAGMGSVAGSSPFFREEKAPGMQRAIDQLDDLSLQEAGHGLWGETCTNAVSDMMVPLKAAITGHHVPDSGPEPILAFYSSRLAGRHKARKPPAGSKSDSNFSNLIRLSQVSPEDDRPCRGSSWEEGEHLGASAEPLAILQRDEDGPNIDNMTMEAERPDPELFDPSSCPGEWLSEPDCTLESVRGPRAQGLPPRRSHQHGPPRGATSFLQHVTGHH

[5] = target: T1, Homeodomain-interacting protein kinase 4 (Homo sapiens); conditions: at 1 µM
[6] = target: Mitogen-activated protein kinase 9 (Homo sapiens) (UniProt P45984); conditions: at 0.1 µM
[7] = target: Mitogen-activated protein kinase 9 (Homo sapiens) (UniProt P45984); conditions: at 1 µM
[8] = target: Mitogen-activated protein kinase 1 (Homo sapiens) (UniProt P28482); conditions: at 0.1 µM
[9] = target: Mitogen-activated protein kinase 1 (Homo sapiens) (UniProt P28482); conditions: at 1 µM
[10] = target: Mitogen-activated protein kinase 3 (Homo sapiens) (UniProt P27361); conditions: at 0.1 µM
[11] = target: Mitogen-activated protein kinase 3 (Homo sapiens) (UniProt P27361); conditions: at 1 µM
[12] = target: SRSF protein kinase 3 (Homo sapiens) (UniProt Q9UPE1); conditions: at 0.1 µM
[13] = target: SRSF protein kinase 3 (Homo sapiens) (UniProt Q9UPE1); conditions: at 1 µM
[14] = target: Mitogen-activated protein kinase 14 (Homo sapiens) (UniProt Q16539); conditions: at 0.1 µM
[15] = target: Mitogen-activated protein kinase 14 (Homo sapiens) (UniProt Q16539); conditions: at 1 µM
[16] = target: Mitogen-activated protein kinase 11 (Homo sapiens) (UniProt Q15759); conditions: at 0.1 µM
[17] = target: Mitogen-activated protein kinase 11 (Homo sapiens) (UniProt Q15759); conditions: at 1 µM
[18] = target: T2, Mitogen-activated protein kinase 13 (Homo sapiens) (UniProt O15264); conditions: at 0.1 µM
T2 sequence (whole entry): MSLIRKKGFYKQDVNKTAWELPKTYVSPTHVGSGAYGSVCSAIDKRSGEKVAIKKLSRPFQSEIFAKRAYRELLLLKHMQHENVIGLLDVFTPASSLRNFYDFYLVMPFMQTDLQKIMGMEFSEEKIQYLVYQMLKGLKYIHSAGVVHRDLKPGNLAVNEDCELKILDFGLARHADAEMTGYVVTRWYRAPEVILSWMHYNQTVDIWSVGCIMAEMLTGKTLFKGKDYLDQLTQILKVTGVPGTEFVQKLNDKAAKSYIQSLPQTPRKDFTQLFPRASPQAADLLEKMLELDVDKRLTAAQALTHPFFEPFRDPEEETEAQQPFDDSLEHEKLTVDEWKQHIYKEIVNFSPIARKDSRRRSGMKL

[19] = target: T2, Mitogen-activated protein kinase 13 (Homo sapiens); conditions: at 1 µM
[20] = target: T3, Mitogen-activated protein kinase 12 (Homo sapiens) (UniProt P53778); conditions: at 0.1 µM
T3 sequence (whole entry): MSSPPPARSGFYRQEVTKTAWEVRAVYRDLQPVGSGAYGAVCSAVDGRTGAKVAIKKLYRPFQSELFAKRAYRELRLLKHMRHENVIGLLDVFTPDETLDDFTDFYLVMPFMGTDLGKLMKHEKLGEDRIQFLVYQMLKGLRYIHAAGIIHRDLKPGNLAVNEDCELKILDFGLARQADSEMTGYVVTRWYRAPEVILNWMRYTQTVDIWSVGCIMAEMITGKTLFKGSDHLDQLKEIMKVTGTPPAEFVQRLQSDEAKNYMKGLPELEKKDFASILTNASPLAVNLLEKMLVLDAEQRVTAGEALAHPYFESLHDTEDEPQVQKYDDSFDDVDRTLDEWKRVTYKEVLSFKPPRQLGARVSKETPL

Mitogen-activated protein kinase 9 (Homo sapiens), sequence (P45984 whole entry, looked up): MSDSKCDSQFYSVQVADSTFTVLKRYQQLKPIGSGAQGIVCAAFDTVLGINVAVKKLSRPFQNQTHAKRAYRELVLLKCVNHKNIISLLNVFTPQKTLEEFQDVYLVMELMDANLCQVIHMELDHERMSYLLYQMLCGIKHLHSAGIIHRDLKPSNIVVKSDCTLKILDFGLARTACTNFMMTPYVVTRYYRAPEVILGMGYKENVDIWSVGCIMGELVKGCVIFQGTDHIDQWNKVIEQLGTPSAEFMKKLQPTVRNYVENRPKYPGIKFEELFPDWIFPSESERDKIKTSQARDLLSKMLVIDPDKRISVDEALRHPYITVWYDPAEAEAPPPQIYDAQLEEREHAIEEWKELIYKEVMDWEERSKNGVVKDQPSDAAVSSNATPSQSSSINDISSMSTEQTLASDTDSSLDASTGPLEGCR
Glycogen synthase kinase-3 beta (Homo sapiens), sequence (P49841 whole entry, looked up): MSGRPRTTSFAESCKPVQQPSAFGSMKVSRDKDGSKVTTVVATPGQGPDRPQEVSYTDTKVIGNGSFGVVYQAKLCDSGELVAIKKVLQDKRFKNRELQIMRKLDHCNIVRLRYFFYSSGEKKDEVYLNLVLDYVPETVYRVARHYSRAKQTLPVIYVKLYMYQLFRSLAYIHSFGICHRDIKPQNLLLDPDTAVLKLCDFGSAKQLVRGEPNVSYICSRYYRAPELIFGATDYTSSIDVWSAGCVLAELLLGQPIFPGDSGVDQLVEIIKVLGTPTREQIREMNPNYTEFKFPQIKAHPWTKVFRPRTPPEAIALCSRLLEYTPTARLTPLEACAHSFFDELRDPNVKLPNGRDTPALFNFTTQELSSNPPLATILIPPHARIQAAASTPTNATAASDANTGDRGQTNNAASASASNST
Homeodomain-interacting protein kinase 1 (Homo sapiens), sequence (Q86Z02 whole entry, looked up): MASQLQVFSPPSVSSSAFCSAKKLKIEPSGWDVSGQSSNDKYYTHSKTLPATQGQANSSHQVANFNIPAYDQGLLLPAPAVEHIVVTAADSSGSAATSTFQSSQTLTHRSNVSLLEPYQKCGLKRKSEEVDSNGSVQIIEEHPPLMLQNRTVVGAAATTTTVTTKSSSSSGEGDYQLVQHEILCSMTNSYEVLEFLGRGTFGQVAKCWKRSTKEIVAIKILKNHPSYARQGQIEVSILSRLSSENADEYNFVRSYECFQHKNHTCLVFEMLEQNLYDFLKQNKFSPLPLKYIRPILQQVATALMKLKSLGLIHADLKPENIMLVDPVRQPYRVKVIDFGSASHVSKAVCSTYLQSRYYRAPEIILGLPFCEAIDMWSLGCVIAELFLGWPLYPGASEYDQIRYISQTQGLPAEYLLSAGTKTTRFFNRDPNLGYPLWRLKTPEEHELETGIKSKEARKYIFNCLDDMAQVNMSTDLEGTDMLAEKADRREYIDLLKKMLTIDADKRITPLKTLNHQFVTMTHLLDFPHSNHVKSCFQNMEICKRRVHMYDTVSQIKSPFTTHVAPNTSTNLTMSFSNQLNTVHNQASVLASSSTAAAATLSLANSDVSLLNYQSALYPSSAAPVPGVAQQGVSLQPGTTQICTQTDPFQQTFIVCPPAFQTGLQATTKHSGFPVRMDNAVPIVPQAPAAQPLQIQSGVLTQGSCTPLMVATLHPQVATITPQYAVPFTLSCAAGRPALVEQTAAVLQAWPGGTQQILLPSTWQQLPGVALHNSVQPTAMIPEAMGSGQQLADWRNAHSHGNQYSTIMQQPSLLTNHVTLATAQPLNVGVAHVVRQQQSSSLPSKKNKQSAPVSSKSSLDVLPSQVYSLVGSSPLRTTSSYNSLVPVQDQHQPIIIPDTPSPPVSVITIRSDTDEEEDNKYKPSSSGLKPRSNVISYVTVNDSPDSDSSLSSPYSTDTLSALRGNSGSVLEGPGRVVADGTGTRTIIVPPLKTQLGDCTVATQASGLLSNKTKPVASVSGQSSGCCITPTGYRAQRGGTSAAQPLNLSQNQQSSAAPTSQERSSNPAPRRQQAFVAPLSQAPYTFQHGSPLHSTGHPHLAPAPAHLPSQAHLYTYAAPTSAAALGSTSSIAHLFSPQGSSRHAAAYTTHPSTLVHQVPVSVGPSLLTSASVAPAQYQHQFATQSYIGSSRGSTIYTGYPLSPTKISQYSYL
Mitogen-activated protein kinase 3 (Homo sapiens), sequence (P27361 whole entry): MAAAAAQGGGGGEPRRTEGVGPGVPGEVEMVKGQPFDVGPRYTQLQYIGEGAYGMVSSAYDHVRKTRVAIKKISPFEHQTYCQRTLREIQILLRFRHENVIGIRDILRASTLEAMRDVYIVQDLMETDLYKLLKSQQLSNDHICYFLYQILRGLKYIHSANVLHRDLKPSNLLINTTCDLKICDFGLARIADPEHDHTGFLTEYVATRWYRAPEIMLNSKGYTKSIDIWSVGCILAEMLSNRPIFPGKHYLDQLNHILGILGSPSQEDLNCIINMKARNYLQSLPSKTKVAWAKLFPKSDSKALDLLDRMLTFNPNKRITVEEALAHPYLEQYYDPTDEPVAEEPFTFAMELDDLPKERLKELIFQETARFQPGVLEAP
Mitogen-activated protein kinase 11 (Homo sapiens), sequence (Q15759 whole entry): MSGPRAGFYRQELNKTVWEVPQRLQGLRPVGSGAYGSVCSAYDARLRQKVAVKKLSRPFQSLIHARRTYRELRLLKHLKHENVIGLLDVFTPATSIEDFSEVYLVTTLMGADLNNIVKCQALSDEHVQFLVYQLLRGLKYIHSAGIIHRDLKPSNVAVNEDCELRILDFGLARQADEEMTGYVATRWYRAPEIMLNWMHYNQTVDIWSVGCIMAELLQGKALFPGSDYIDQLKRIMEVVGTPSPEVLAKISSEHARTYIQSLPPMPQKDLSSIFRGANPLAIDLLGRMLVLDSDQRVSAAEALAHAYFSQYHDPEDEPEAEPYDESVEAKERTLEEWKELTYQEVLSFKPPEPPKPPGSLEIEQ
Mitogen-activated protein kinase 14 (Homo sapiens), sequence (Q16539 whole entry): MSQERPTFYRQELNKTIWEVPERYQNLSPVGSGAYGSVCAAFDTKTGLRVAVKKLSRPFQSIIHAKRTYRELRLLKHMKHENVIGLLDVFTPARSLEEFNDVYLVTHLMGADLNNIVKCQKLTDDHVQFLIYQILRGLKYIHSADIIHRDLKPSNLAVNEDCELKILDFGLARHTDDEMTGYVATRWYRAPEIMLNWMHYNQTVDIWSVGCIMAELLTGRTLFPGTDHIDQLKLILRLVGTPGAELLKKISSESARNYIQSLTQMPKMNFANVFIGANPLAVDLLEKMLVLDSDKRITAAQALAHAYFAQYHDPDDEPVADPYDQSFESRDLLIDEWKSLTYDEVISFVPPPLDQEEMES
Mitogen-activated protein kinase 1 (Homo sapiens), sequence (P28482 whole entry): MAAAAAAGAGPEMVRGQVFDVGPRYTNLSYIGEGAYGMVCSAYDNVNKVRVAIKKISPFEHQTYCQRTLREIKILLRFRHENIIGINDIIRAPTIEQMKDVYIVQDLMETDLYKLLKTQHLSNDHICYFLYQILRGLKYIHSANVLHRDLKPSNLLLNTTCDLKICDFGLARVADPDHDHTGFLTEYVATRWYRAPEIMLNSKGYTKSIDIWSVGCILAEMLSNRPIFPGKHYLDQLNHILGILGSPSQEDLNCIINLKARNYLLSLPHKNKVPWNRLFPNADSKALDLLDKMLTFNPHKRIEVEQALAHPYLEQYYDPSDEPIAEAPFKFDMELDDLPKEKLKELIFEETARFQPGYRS
SRSF protein kinase 3 (Homo sapiens), sequence (Q9UPE1 whole entry): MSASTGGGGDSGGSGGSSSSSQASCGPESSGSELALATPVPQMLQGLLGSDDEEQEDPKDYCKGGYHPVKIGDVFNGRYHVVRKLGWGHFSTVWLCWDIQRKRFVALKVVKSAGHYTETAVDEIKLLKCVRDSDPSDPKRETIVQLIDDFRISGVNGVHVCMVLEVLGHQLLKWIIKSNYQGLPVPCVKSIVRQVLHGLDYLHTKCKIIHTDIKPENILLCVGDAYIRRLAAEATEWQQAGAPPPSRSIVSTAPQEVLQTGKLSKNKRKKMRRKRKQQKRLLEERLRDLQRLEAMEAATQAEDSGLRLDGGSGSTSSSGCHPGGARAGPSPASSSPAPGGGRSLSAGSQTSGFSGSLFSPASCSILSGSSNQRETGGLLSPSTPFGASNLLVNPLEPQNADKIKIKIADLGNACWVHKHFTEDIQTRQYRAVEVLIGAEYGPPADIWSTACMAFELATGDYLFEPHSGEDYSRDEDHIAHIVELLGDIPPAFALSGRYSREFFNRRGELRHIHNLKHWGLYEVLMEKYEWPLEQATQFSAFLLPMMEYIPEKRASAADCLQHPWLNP

Compound | inhibition [1] | inhibition [2] | inhibition [3] | inhibition [4] | inhibition [5] | inhibition [6] | inhibition [7] | inhibition [8] | inhibition [9] | inhibition [10] | inhibition [11] | inhibition [12] | inhibition [13] | inhibition [14] | inhibition [15] | inhibition [16] | inhibition [17] | inhibition [18] | inhibition [19] | inhibition [20]
CC1=C(C(=O)Nc2ccc3[nH]nc(C)c3c2)C(c2ccc(C(F)(F)F)cc2)CC(=O)N1 (stereo not given) | 10.3% | 3.11% | 7.43% | 3.59% | 7.18% | 2.4% | 3.81% | 6.06% | 35.1% | 3.88% | 19.7% | 1.18% | -0.95% | 1.31% | 5.28% | -0.15% | 0.38% | 1.19% | 6.03% | -4.7%
CN1CCC(n2cnc(-c3ccc(F)cc3)c2-c2ccnc(NCCO)n2)CC1 | 7.21% | 3.91% | 7.67% | 2.19% | 4.16% | 8.58% | 37.3% | 2.94% | 6.12% | 3.9% | 6.51% | -0.9% | 1.7% | 66.3% | 86.3% | 12.9% | 52.5% | 2.89% | 4.31% | 3.94%
CN1CCC(C(=O)Nc2n[nH]c3nc(-c4ccc(O)cc4)c(Br)cc23)CC1 | – | 2.86% and -1.65% | 20.1% and 19.3% | 0.89% and 1.06% | 5.87% and 4.37% | 5.88% and 4.7% | 16.6% and 13.9% | 6.51% and 1.55% | 12.1% and 3.95% | 5.16% and 1.61% | 6.59% and 1.2% | -1.97% and -1.1% | -0.76% and -0.97% | 1.69% and 4.12% | 13% and 10.5% | 4.89% and 2.05% | 17.5% and 8.93% | 2.74% and 2.79% | 13.7% and 11.6% | 4.48% and 2.47%
Nc1ncnc2occ(-c3ccc(NC(=O)Nc4cc(C(F)(F)F)ccc4F)cc3)c12 | 17% and 5.38% | 5.43% and -2.68% | 37.4% and 21.6% | 60.9% and 51.1% | 78.3% and 77.3% | 4.06% and -9.27% | 21.3% and 4.35% | 1.97% and -3.05% | 1.72% and -1.67% | 0.93% and 0.1% | 2.88% and -1.29% | 9.33% and 10.1% | 49.1% and 43.5% | 8.71% and -2.42% | 36.6% and 20.3% | 6.21% and 3.71% | 39% and 32.9% | 5.66% and 0.72% | 29.3% and 17.7% | 15% and 4.47%
Nc1nccc(-c2c(-c3ccc(F)cc3)ncn2C2CCNCC2)n1 | 2.45% and 5.63% | -0.66% and 2.64% | 7.61% and 4.5% | 0.4% and 1.82% | 8.1% and 1.64% | – | – | -4.78% | 0.6% and 1.9% | -1.7% and 0.12% | 1.29% and 5.05% | -1.41% and 0.32% | -1.34% and 0.18% | – | – | – | – | – | – | –
O=C(O[C@H]1CN[C@H](C#Cc2cc3ncnc(Nc4ccc(OCc5cccc(F)c5)c(Cl)c4)c3s2)C1)N1CCOCC1 | 4.2% | 1.86% | 0.81% | 2.71% | 4.99% | 3.19% | 7.19% | 7.72% | 5.38% | 4.82% | 5.48% | -1.6% | -1.95% | 3.55% | 7.34% | 5.95% | 5.11% | 1.84% | 6.02% | 3.76%
CCN1CCC(C(=O)Nc2n[nH]c3nnc(-c4cccc(F)c4F)cc23)CC1 | 88.7% | -1.08% | 2.33% | 0.85% | 4.09% | -0.81% | 1.88% | -0.1% | 0.83% | -2.77% | -0.23% | -0.64% | -0.52% | -0.33% | -0.72% | 0.08% | 0.51% | -1.52% | -2.25% | -0.79%
COc1cc(N2CCN(C(C)C)CC2)ccc1Nc1nc(Nc2cccc3ncccc23)c2cc[nH]c2n1 | 5.17% | -1.1% | 3.6% | 1.11% | 6.13% | 0.17% | 5.14% | -2.97% | -0.36% | -2.04% | 0.21% | -0.27% | 1.83% | 1.44% | 2.03% | -0.29% | 0.54% | -1.75% | -2.15% | -0.18%
N#Cc1ccc2c(-c3ccnc(NC4CC4)n3)c(-c3ccc(F)cc3)nn2c1 | 45.1% | -2.11% | 0.75% | -0.93% | -1.01% | 17.2% | 71.1% | 1.33% | 4.26% | 0.07% | 1.27% | -2.45% | -1.38% | 75.4% | 84.2% | 44.5% | 74.8% | 1.17% | 0.18% | 1%

Reference: ChEMBL document CHEMBL1961873, “Compounds: GSK PKIS; Assays: Nanosyn kinase panel” (2012)
